According to PubChem BioAssay (NCI):
Compounds without any hit were thinned out: in the full panel of roughly 79,000, 15% have a hit. Unmarked numbers belong to inactive results. Active and inactive are the calls of the source. Cut-off read from the data, not from the text of the source: active = growth inhibition above about 70%; inactive = the rest.

Legend:
[1] = NCI Yeast Anticancer Drug Screen. Data for the rad50 strain (AID 155);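 note: 0% = growth of vehicle-only cultures of the same strain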; conditions: S. cerevisiae rad50 strain growth inhibition; at 50.0 µM; hits give high values
Summary of the method: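 Genetically altered yeast (DNA repair pathway); compound treatment; growth inhibition vs vehicle ctrl.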

[2] = NCI Yeast Anticancer Drug Screen. Data for the mec2-1 strain (AID 157); conditions: S. cerevisiae mec2-1 strain, at 50.0 µM, hits give high values
Summary of the method: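 mec2-1 yeast strain, carrying an alteration in DNA damage repair or cell cycle control, was exposed to compounds; growth inhibition was measured relative to vehicle-treated controls.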

[3] = NCI Yeast Anticancer Drug Screen. Data for the sgs1 mgt1 strain (AID 161);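 note: 0% = growth of cultures given vehicle only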; conditions: S. cerevisiae sgs1 mgt1 strain, at 50.0 µM, hits give high values
Summary of the method: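 This yeast growth screen uses a strain with defined DNA-repair lesions; compound-treated growth is compared with vehicle-treated growth.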

[4] = NCI Yeast Anticancer Drug Screen. Data for the cln2 rad14 strain (AID 165);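 note: 0% = growth equal to vehicle treated cultures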; conditions: S. cerevisiae cln2 rad14 strain, at 50.0 µM, hits give high values
Summary of the method: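 Yeast carrying cln2 and rad14 alterations (cell cycle control and DNA damage repair) were exposed to compounds. Growth inhibition was measured against vehicle-treated controls.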

[5] = NCI Yeast Anticancer Drug Screen. Data for the bub3 strain (AID 167); conditions: S. cerevisiae bub3 mutant strain, at 50.0 µM, hits give high values
Summary of the method: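 Yeast carrying a defined mutation is treated with each compound, and growth is compared with that of vehicle-exposed cells to give inhibition.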

[6] = NCI Yeast Anticancer Drug Screen. Data for the mlh1 rad18 strain (AID 175); conditions: S. cerevisiae mlh1 rad18 strain growth inhibition; at 50.0 µM; hits give high values
Summary of the method: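 Growth inhibition of the yeast strain was measured after compound exposure and expressed relative to vehicle-treated controls. The strain carries defined defects in DNA damage repair.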

Compound | growth inhibition [1] | growth inhibition [2] | growth inhibition [3] | growth inhibition [4] | growth inhibition [5] | growth inhibition [6]
CN(C)CCCNc1nnc(NCCCN(C)C)c2[nH]cnc12 | -3.2% | -4.2% | 7.85% | -24.9% | 6.5% | -4.35%
O=C(NC12OC3CC(CC(C3)O1)O2)NC12OC3CC(CC(C3)O1)O2 | 3.6% | 0.35% | 14.2% | -3.85% | -30.3% | 2.2%
CCOC(=O)C1=C(C)C/C(=N/NC(N)=O)CC1 | 6.35% | -17.9% | -0.95% | 0.05% | -0.95% | -7.85%
COC1OC2COC(c3ccccc3)OC2C(OC(=O)c2ccc([N+](=O)[O-])cc2)C1OS(=O)(=O)c1ccc(C)cc1 (stereo unspecified) | 39.6% | 17.2% | 21.6% | 25.1% | 0.7% | 15.8%
CCCCCCCCCCC/C(C)=N/Nc1ccc([N+](=O)[O-])cc1[N+](=O)[O-] | 5.65% | -5.15% | 2.15% | 11.8% | -0.2% | -13%
COC[C@H]1C(=O)NCC(=O)N2N=CCC[C@H]2C(=O)N(O)[C@H](C)C(=O)O[C@@H](C(C)C)[C@H](NC(=O)[C@@](C)(O)[C@]2(O)CC[C@@H](CC(C)C)[C@H](C)O2)C(=O)N2NCCC[C@@H]2C(=O)N1O | 91.8% (active) | 93.6% (active) | 93.7% (active) | 91.2% (active) | 93.2% (active) | 92.1% (active)
Nc1nnc(-c2ccc(-c3nnc(N)o3)cc2)o1 | -33.6% | -12.9% | -8.55% | -31.1% | 4.05% | -7.25%
CCOc1ccc([N+](=O)[O-])cc1 | -28.8% | 3.9% | -2.65% | -40.2% | -3.5% | -31.9%
COc1ccc(/C=C2\C(=O)N(C(=O)Cc3ccccc3)N=C2C)cc1OC | -20.3% | -20.2% | -59.1% | -16.8% | -12.4% | -42.6%
CCCC1(CCC)NC(=O)N(CC(N)=O)C1=O | 7.45% | 0.1% | -9.5% | -20.6% | -9.1% | 16.1%
CCOC(=O)c1ccc(NC(=O)/C=C/C(=O)O)cc1 | -20.2% | -17.9% | -2.9% | -3.3% | -9.7% | -15.3%
CCOC(=O)c1c(O)csc1C | -7.75% | -6.35% | -7.45% | -14.2% | -6.05% | -8.15%
CCOC(=O)CNc1ccccc1[N+](=O)[O-] | -2.05% | 5.8% | -5.4% | 12.3% | 13.1% | -3.75%
CC[n+]1ccccc1Br | 19.2% | 18.6% | 10.1% | -7.4% | 6.05% | 18.6%
NC(=S)c1ccncc1 | 6.5% | 8.15% | 13% | 12.7% | 5% | -27.4%
N#CCC(=O)N/N=C(\C(=O)Nc1ccc(Cl)c(Cl)c1)C1CN(c2ccccc2)N=C1N (stereo unspecified) | 24.4% | 6.9% | -11.8% | -44.4% | 0.45% | -8.4%
CC(C)(CN1CCCCC1)C(=O)/C=C/c1ccc(Br)cc1 | 66.9% | 22.8% | 59.6% | 41.4% | 47.8% | 55.6%
CCNC(CCCC1CCCCC1)C(=O)O (stereo unspecified) | -0.9% | -18.4% | -3.5% | -27.2% | -18.5% | 4.7%
Cc1ccc(C)c(NC(=O)CC/C(=N\NC(=O)c2c(O)ccc3ccccc23)C(C)C(=O)c2ccc(O)cc2)c1 (stereo unspecified) | 10.2% | 36.5% | -5.55% | 12.6% | 16.1% | 20.8%
Cc1ccc(Sc2cc([N+](=O)[O-])cc(Sc3ccc(C)cc3)c2Sc2ccc(C)cc2)cc1 | 22.2% | -24.7% | 10.4% | 5.25% | 1.35% | -11.7%
COc1ccc(C(C)=O)cc1CCCOC(C)=O | -0.7% | -1.35% | -7.5% | 10.7% | 9% | -2.6%

Compound | growth inhibition [1] | growth inhibition [2] | growth inhibition [3] | growth inhibition [4] | growth inhibition [5] | growth inhibition [6]
COc1cc(C2C3=C(CCCC3=O)N(c3ccc(C)cc3)C3=C2C(=O)CCC3)c([N+](=O)[O-])cc1OC | -10.8% | -4.2% | 2.65% | 2.2% | 4.3% | -0.3%
CCOC(=O)NC(=O)c1cn(CCCCCCOC(=O)NCCCCCCNC(=O)OCCCCCCn2cc(C(=O)NC(=O)OCC)c(=O)[nH]c2=O)c(=O)[nH]c1=O | 32% | 14.6% | 27.8% | 28.8% | 13.4% | 28.4%
Cc1cn(C2CC(N(C)O)C(CO)O2)c(=O)[nH]c1=O (stereo unspecified) | -16.8% | -27% | -8.15% | -34.7% | -12.3% | -58.9%
CC/C(SC)=[N+](\C)[O-] | 3.9% | -6.9% | -23.1% | -5.6% | -20.4% | 4.25%
COC(=O)c1c(C(=O)c2ccccc2)nn2c(-c3ccccc3)c(-c3ccccc3)c(-c3ccccc3)c(-c3ccccc3)c12 | 10.3% | -1.6% | -23.6% | 7.05% | -1.1% | 0.1%
CC(=O)Oc1ccc(C(C)(C)C)cc1C | 6.05% | -10.1% | -9.45% | -6.85% | 0.35% | -21.1%
CCCCCC(=O)OC[n+]1ccc2c(C)c3[nH]c4ccc(OC)cc4c3c(C)c2c1 | 87.8% (active) | 91.8% (active) | 90.2% (active) | 89.3% (active) | 87.1% (active) | 91.5% (active)
CN(C)CC1CCCCCC(Br)C1O (stereo unspecified) | -5% | 14.6% | -1.15% | -24.8% | -10.7% | 21.7%
CC(C)(C)OC(=O)NC1CC=CCC1NC(=O)OC(C)(C)C (stereo unspecified) | -52.7% | -11.6% | -16.6% | -19.6% | -17.8% | -29.1%
COC(=O)C(=O)Cc1nc2ccccc2s1 | 6.25% | 1.35% | 6.15% | -29.8% | -7.3% | 7.3%
O=S(=O)(c1ccccc1)c1cccc2c1NCCC2 | 34.9% | -1.75% | 34.4% | 8.4% | 62.3% | 43.6%
COc1ccc(/C=N/NC(=O)C(=O)Nc2ccc(Cl)c([N+](=O)[O-])c2)cc1OC | 2.15% | -20.9% | -0.65% | 2.85% | -4.1% | -6.4%
Oc1ccc(O)c(CCCc2cc(O)ccc2O)c1 | 13.3% | 7.8% | -2.25% | 0.5% | 6.95% | 49.5%
O=C1C(O)=C(c2ccccc2)C(=O)N1Cc1ccccc1 | 7.25% | -4.7% | 4.55% | -39% | 3.4% | -6.6%
COc1cccc(/C=C2/Sc3sc(C(C)=O)c(C)[n+]3C2=O)c1O | -15.9% | -1.55% | 8.7% | -2.05% | -4.55% | -9.6%
COc1ccc(/C=C/C(=O)c2ccccc2)cc1 | 25.7% | -18.1% | -12.6% | 2.25% | -28.9% | 4.9%
CSc1nc2nc(C)[nH]c2c(=O)[nH]1 | 9.8% | 5.45% | -4.45% | 41% | 9.8% | 7.6%
COc1ccc(N=Cc2ccc([N+](=O)[O-])cc2)cc1 | 27.9% | 0.75% | 15.2% | -22.4% | 9.9% | 36.1%
COC1C(/C=[N+](\C)[O-])OC2OC(C)(C)OC21 (stereo unspecified) | 10.2% | -9.5% | -12.8% | -26.1% | 17.6% | 12.8%
O=C(O)CCc1ccccc1-c1ccccc1C(=O)O | 4% | 1.45% | -2.45% | 8.8% | 0.35% | 31.4%
